E coli growth-1: counter-screen for AddAB inhibitors: E. coli growth inhibition; E. coli V3065 growth, OD600 absorbance, 18 h; inhibition, % at 11.9 µM; 330,000 tested, 0.27% active;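 active = inhibition above the campaign's mean inhibition across all tested compounds plus 3 SD, cut at about 9.9% in these data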;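 note: uninfected addAB+ strain grown without phage in ampicillin broth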
E coli growth-2: E. coli growth inhibition. Escherichia coli growth, OD600, 23 h; hits give low values. OD600 absorbance (no concentration beside the values). 330,000 tested, 0.21% active. AID 1053175;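 active = OD600 absorbance below the run mean of sample wells minus 3.6 SD, in any replicate, cut at about 0.56 in these data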
phage Ecoli inh: E. coli growth loss with phage present. growth absorbance. inhibition, % at 11.9 µM. 360,000 tested, 0.26% active; in the data active = inhibition above about 11%
Tat export inh: E. coli Tat transport inhibition; E. coli MC4100 TorA-mCherry Tat export, fluorescence; inhibition, % at 10 µM; 340,000 tested, 0.036% active; AID 488895;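 active = mean replicate inhibition at least 50% and at least half of replicates individually reaching 50%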;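 note: exported cargo escapes ClpAP degradation while cytoplasmic cargo is degraded and loses fluorescence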
AddAB inh: less growth of phage-infected E. coli with AddAB. E. coli expressing H. pylori AddAB, absorbance growth. inhibition, % at 11.9 µM. 330,000 tested, 0.29% active. AID 435030; in the data active = inhibition above about 12%
Hits are given with their value; - = inactive; . = not tested or not shown. A selection: hits, their analogues and other compounds. The true share with any hit is near 0.5%.

SMILES	E coli growth-1	E coli growth-2	phage Ecoli inh	Tat export inh	AddAB inh
O=C(NCc1ccc2c(c1)OCO2)Nc1cccc(Cl)c1	-	-	-	-	-
C[C@@]12CCC=CC1C(c1ccoc1)N(Cc1ccccc1)C2=O (stereo partly specified)	.	-	.	.	.
Cc1cc(Cl)ccc1NC(=S)NCCC(c1ccccc1)c1ccccc1	13.2	-	-	-	-
NS(=O)(=O)c1ccc(NN=Cc2cn(-c3ccccc3)nc2-c2cccs2)c([N+](=O)[O-])c1	.	-	.	.	.
S=C1NCC(CC2CCCCC2)N1CCc1cccc2ccccc12 (stereo unspecified)	.	-	.	.	.
CCc1ccccc1NC(=O)CC(C)=NNC(=O)COc1ccccc1C	.	-	.	.	.
CCOc1ccc(NC(=O)C2CCCN(S(=O)(=O)c3cnc[nH]3)C2)cc1 (stereo unspecified)	-	-	.	-	-
CCOc1ccc(C=NNc2ccc(Cl)nn2)c(O)c1	.	-	.	.	.
OC(c1cc(-c2ccc(C(F)(F)F)cc2)nc(C(F)(F)F)c1)C1CCCCN1 (stereo unspecified)	-	0.494	-	-	-
O=C(CON=Cc1ccccc1O)N1CCc2ccccc21	.	-	.	.	.
CN(C)c1ccc(Nc2nc(N)c3ccccc3n2)cc1	-	.	-	-	-
NC(=NOC(=O)Nc1ccccc1)c1ncc([N+](=O)[O-])s1	.	-	.	.	.
CCN1/C(=C/c2ccc3cccc(C)c3[n+]2CC)Sc2ccccc21	-	0.46	-	-	-
CC=C(C)C(=O)NCCN1C2=NCC(Cc3ccccc3)N2CC1Cc1ccc(OC)cc1 (stereo unspecified)	.	-	.	.	.
CC(C)CNC(=O)CC(=O)NN=Cc1ccc(F)cc1	.	-	.	.	.
C[n+]1cccc(CNC(=O)C=NO)c1	.	-	.	.	.
CC1CN(C(C)CO)C(=O)c2cccc(NC(=O)C3CCCCC3)c2OC1CN(C)C(=O)NC1CCCCC1 (stereo unspecified)	.	-	.	.	.
COc1ccccc1C(=O)NC(=Nc1nc2ccccc2o1)NC(=O)c1ccccc1OC	13	-	-	-	14
CCOc1cccc(/C=N/NC(=S)Nc2ccccc2[N+](=O)[O-])c1O	-	.	10.9	-	-
CC(C)COC(=O)c1cccc2c1-c1ccccc1C2=NO	.	-	.	.	.
COc1ccc(C=NNc2ncc(F)c(N3CCOCC3)n2)cc1OC	.	-	.	.	.
CCn1cc(C(=O)N[C@@H](C)C(=O)OC)c(=O)c2cc3c(cc21)OCO3	-	0.084	-	-	-
COc1ccc(S(=O)(=O)ON=C2CCSc3ccc(C)cc32)cc1	.	-	.	.	.
Cc1ccc(S(=O)(=O)NN=Cc2ccc([N+](=O)[O-])o2)cc1	.	0.47	.	.	.
O=c1cnnc(NN=Cc2ccccn2)[nH]1	.	0.426	.	.	.
SMILES	E coli growth-1	E coli growth-2	phage Ecoli inh	Tat export inh	AddAB inh
Cc1cccc2c1Sc1ccc(Cl)cc1CC2N1CCNCC1 (stereo unspecified)	-	0.39	.	.	-
CC(=O)OCc1c(COC(C)=O)[n+](=O)c2ccccc2n1[O-]	-	0.469	-	-	-
O=[N+]([O-])c1cc([N+](=O)[O-])c2cccnc2c1Oc1ccccc1O	-	-	-	-	-
c1ccc(CCNc2ccnc3cc4ccccc4cc23)cc1	.	0.5	-	-	.
CCCCCC(=O)NNC(=S)NC(C)=O	-	0.48	-	-	-
Cc1noc(C)c1NC(=O)N(C)CC1Oc2c(NC(=O)c3ccncc3)cccc2C(=O)N(C(C)CO)CC1C (stereo unspecified)	.	-	.	.	.
Cc1ccc(NC(=O)Nc2cccc([N+](=O)[O-])c2)cc1F	-	0.484	-	-	-
CN(C)C(=O)C[n+]1ccc(/C=N/O)cc1	-	.	-	-	-
Nn1c(SCc2cccc(F)c2)nnc1-c1ccncc1	-	-	-	-	-
CCC(C)C1CNCCN1CCC12CC3CC(CC(C3)C1)C2 (stereo unspecified)	.	-	.	.	.
Cc1onc(-c2ccccc2)c1C(=O)NN=Cc1cc2c(cc1Br)OCO2	.	-	.	.	.
COC(=O)c1ccc(C=NNC(=O)C2CC(=O)N(c3ccc(OC)cc3)C2)cc1 (stereo unspecified)	.	-	.	.	.
CC1c2cccc(O)c2C(O)=C2C(=O)[C@]3(O)C(O)=C(C(N)=O)C(=O)C(N(C)C)C3C(O)C21 (stereo partly specified)	.	0.065	.	.	.
Nc1ncn(C2O[C@H](CO)[C@@H](O)[C@H]2O)c(=O)n1 (stereo partly specified)	96	.	.	.	97
CC=C(C)C(=O)OC1c2c(ccc3ccc(=O)oc23)OC1C(C)(C)OC(=O)C(C)=CC (stereo unspecified)	.	-	.	.	.
COc1cccc(-c2nnc(NC(=O)c3ccc(Cl)s3)o2)c1	-	0.474	-	-	-
CCCCCCCC(=O)N1CCN(c2cc3c(cc2F)c(=O)c(C(=O)O)cn3CC)CC1	.	0.097	-	-	.
Oc1ccc(CN2CCCCC2)c2cccnc12	-	-	-	-	-
NC(=S)Cc1ccc(Cl)cc1Cl	-	-	-	-	-
CCn1cc(C(=O)O)c(=O)c2cnc(N3CCN(C(=S)NC(=O)c4ccccc4)CC3)nc21	-	0.41	-	-	-
Cc1ccc(C(=O)NN=Cc2ccc([N+](=O)[O-])o2)cn1	.	0.438	.	.	.
CCCS(=O)(=O)N1CCCC(C(=O)NCCCN2CCCC2=O)C1 (stereo unspecified)	10.8	-	-	-	15.1
O=C1CN(N=Cc2ccc([N+](=O)[O-])o2)C(=O)N1	.	0.46	.	.	.
O=C(NN=C1CCCc2c1[nH]c1ccc(Cl)cc21)c1ccncc1	.	-	.	.	.
CCCCCCCCCCCCCCCC(O)C[N+](C)(C)CCO (stereo unspecified)	.	.	-	52	.
SMILES	E coli growth-1	E coli growth-2	phage Ecoli inh	Tat export inh	AddAB inh
O=C(NN=C/C(Cl)=C/c1ccc([N+](=O)[O-])cc1)C(=O)Nc1cccc(C(=O)O)c1	.	-	.	.	.
O=C(Nc1ccccc1)Nc1cccc(Cl)c1	-	0.5	-	-	-
Cc1nnc(SCC2=C(C(=O)O)N3C(=O)C(NC(=O)COc4ccccc4)C3SC2)s1 (stereo unspecified)	.	0.497	-	-	.
CC(C)CC(C(=O)O)N1C(=O)C2C3CC(C2C1=O)C1C(c2ccccc2)c2sc(=O)[nH]c2SC31 (stereo unspecified)	-	0.51	-	-	-
CCN(CC)C(=O)c1[nH]cnc1C(=O)NC(CC(C)C)C(=O)OCc1ccccc1 (stereo unspecified)	.	-	.	.	.
Cc1cc(Nc2ccc(Cl)cc2)nc(NCc2ccccc2)n1	-	0.41	-	-	-
Cc1ccccc1NC1=C/C(=N\S(=O)(=O)c2ccc(C(=O)O)cc2)c2ccccc2C1=O	-	-	-	-	-
Cc1cc(C(C)(C)CC(C)(C)C)ccc1OCCOCC[N+](C)(C)Cc1ccccc1	-	0.066	-	-	-
CCn1cc(S(=O)(=O)c2ccc(C)cc2)c(=O)c2cc(F)c(N3CCN(C)CC3)cc21	-	-	-	-	-
COc1cc(-c2nc3ccccn3c2N=Cc2ccc(F)cc2)ccc1O	.	-	.	.	.
CC(=O)Nc1ccc(C(=O)CCl)cc1	-	0.41	-	-	-
CS(=O)(=O)c1ccc(C(=O)NC(Cc2ccccc2)c2ccccc2)cc1 (stereo unspecified)	-	-	-	-	-
Cc1ccnc(NC(=O)c2ccc([N+](=O)[O-])s2)c1	-	-	-	-	14
C=CCNC(=S)NN=C(C)c1ccccn1	.	0.53	.	.	.
CCOC(=O)C1=CCC(c2ccco2)N(S(=O)(=O)c2ccc(C)cc2)C1C(=O)OCC (stereo unspecified)	.	-	.	.	.
O=C(Cc1cccs1)NNC(=S)NC(=O)c1ccco1	-	0.32	-	-	-
Cc1cc2cc(CCNC(=O)c3ccc(Br)o3)c(=O)[nH]c2cc1C	12	-	-	-	-
CCCCN1C(=N)N(C(C)CN2CCCC2CN2C(N)=NCC2CC(C)C)CC1C(C)CC (stereo unspecified)	.	-	.	.	.
O=[N+]([O-])c1ccc(-c2cccnc2)cc1	.	0.525	-	-	.

Source: PubChem BioAssay
